Shown is part of a subset that was picked to be rich in hits.
STK33 inh – blocks human STK33 kinase activity. ADP-Glo luminescence, MBP substrate. inhibition, % at 12.5 µM. 27,000 compounds, 0.44% hits. AID 2322; in the data active = inhibition above about 20%; inconclusive = no clear call, values can overlap the other calls
Target sequence (Q9BYT3 whole entry, looked up): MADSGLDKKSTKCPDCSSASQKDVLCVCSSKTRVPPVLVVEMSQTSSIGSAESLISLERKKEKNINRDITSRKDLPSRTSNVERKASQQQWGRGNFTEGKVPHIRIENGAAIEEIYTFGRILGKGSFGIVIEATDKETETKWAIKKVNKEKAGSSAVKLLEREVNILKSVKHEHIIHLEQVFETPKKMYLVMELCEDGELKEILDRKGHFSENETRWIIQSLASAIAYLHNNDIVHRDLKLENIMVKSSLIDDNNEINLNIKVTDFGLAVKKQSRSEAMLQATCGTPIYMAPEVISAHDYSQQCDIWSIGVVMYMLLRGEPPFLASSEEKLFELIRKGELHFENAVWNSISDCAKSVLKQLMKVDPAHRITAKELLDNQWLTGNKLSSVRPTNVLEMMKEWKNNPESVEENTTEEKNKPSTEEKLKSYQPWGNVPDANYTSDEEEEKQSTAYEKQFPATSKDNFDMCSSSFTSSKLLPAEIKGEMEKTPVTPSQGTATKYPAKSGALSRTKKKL
NOMO-1 viab – STK33 inhibitor candidate reducing NOMO-1 cell viability. NOMO-1 AML viability, CellTiter-Glo luminescence, 72 h. inhibition, % (no concentration beside the values). 37,000 compounds, 7.5% hits. AID 2330; in the data active = inhibition above about 80%; inconclusive = no clear call, values can overlap the other calls
PD-1 reversal – activators reversing PD-1 mediated T-cell inhibition. AID 2316. activation, % (test concentration not listed). 29,000 tested, under 10 active. primary human CD4 T cells, PD-L1 beads, CellTiter-Glo 96 h; call rule not given here
Of the large screens only hits and unclear results are named; the others gave an inactive call.

C[C@@H]1CN([C@H](C)CO)C(=O)Cc2cc(NC(=O)C3CCCCC3)ccc2O[C@@H]1CN(C)Cc1ccc(C(=O)Nc2ccccc2N)cc1	NOMO-1 viab inconclusive (no result: STK33 inh)
NC(=O)N/N=C/c1ccc([N+](=O)[O-])o1	none (no result: PD-1 reversal)
C[C@@H]1CN([C@H](C)CO)C(=O)Cc2cc(NC(=O)Nc3ccc(C(F)(F)F)cc3)ccc2O[C@@H]1CN(C)Cc1ccc(C(F)(F)F)cc1	NOMO-1 viab 120
C[C@@H]1CN([C@@H](C)CO)C(=O)c2cc(NS(=O)(=O)c3ccc(F)cc3)ccc2O[C@H]1CN(C)Cc1ccccc1	none (no result: STK33 inh)
C[C@@H]1CN([C@H](C)CO)C(=O)Cc2cc(NS(=O)(=O)c3ccc(F)cc3)ccc2O[C@@H]1CN(C)Cc1ccc(C(F)(F)F)cc1	NOMO-1 viab 111
C[C@@H]1CN([C@@H](C)CO)C(=O)Cc2cc(NC(=O)Nc3ccc(C(F)(F)F)cc3)ccc2O[C@@H]1CN(C)Cc1ccc(Cl)c(Cl)c1	NOMO-1 viab 115
COc1ccc(S(=O)(=O)Nc2ccc3c(c2)C(=O)N([C@H](C)CO)C[C@H](C)[C@H](CN(C)Cc2ccc(-c4ccccc4)cc2)O3)cc1	none (no result: STK33 inh)
COC(=O)C1=C(C)NC(=O)CC1c1ccccc1C (stereo unspecified)	none (no result: STK33 inh)
COc1ccc(CN(C)C[C@H]2Oc3ccc(NS(=O)(=O)c4ccc(F)cc4)cc3CC(=O)N([C@H](C)CO)C[C@H]2C)cc1	none
COc1ccc(CN(C)C[C@H]2Oc3ccc(NS(=O)(=O)c4ccccc4)cc3C(=O)N([C@@H](C)CO)C[C@@H]2C)cc1	none
C[C@@H]1CN([C@H](C)CO)C(=O)Cc2cc(NS(=O)(=O)c3ccc(F)cc3)ccc2O[C@@H]1CN(C)CC1CCCCC1	none
Nc1nc(Cl)nc2c1ncn2C1OC(CO)[C@H](O)[C@H]1F (stereo partly specified)	NOMO-1 viab 97
CCC(=O)Nc1nonc1-c1nc2ccccc2n1Cc1cc(OC)ccc1C	NOMO-1 viab 130
Cc1ccc(N(CC(N)=O)S(C)(=O)=O)c(C)c1	none
CC(=O)O[C@@](C)(C(=O)/C=C/C(C)(C)O)[C@H]1[C@H](O)C[C@@]2(C)[C@@H]3CC=C4[C@@H](C=C(O[C@@H]5O[C@H](CO)[C@@H](O)[C@H](O)[C@H]5O[C@@H]5O[C@@H](C)[C@H](O)[C@@H](O)[C@H]5O)C(=O)C4(C)C)[C@]3(C)C(=O)C[C@]12C	none (no result: NOMO-1 viab, PD-1 reversal)
Cc1c(NS(=O)(=O)c2cccc3nonc23)c(=O)n(-c2ccccc2)n1C	none
CCc1cc(C(=O)OC)c(NC(=S)Nc2ccc(S(=O)(=O)N3CCOCC3)cc2)s1	none (no result: PD-1 reversal)
C[C@H](CO)N1C[C@H](C)[C@H](CN(C)Cc2ccc(C(F)(F)F)cc2)Oc2ccc(NS(=O)(=O)c3ccccc3)cc2CC1=O	none
C[C@@H]1CN([C@@H](C)CO)C(=O)Cc2cc(NC(=O)Nc3ccc(C(F)(F)F)cc3)ccc2O[C@@H]1CN(C)C(=O)NC1CCCCC1	NOMO-1 viab 113
COc1ccc(S(=O)(=O)Nc2ccc3c(c2)CC(=O)N([C@@H](C)CO)C[C@H](C)[C@@H](CN(C)Cc2ccc(C(F)(F)F)cc2)O3)cc1	NOMO-1 viab 113
Cc1ccc(Cl)cc1NC(=O)CSc1nnc(-c2cccs2)n1C	none
O=C(Nc1ccccc1)OC1CCCC1	none (no result: STK33 inh)
COC(=O)c1cccc(NC(=O)CN2C(=O)c3ccccc3S2(=O)=O)c1C	none (no result: PD-1 reversal)
CCCC(=O)n1nc(-c2ccc(Cl)cc2)nc1NCc1ccco1	none
Cc1onc(-c2ccccc2)c1C(=O)N(CCC#N)CCC#N	none
CCc1ccc2nc(N3C(=O)C(=O)C(C(=O)c4ccco4)C3c3cc(OC)ccc3OC)sc2c1 (stereo unspecified)	none (no result: PD-1 reversal)
CC(=O)O[C@H]1C(=O)[C@@]2(C)[C@H]([C@H](OC(=O)c3ccccc3)[C@]3(O)C[C@H](OC(=O)[C@H](O)[C@@H](NC(=O)c4ccccc4)c4ccccc4)C(C)=C1C3(C)C)[C@]1(OC(C)=O)CO[C@@H]1C[C@@H]2O	NOMO-1 viab 141
COc1ccccc1N1CCN(C(=O)CN(c2cc(Cl)ccc2OC)S(C)(=O)=O)CC1	none (no result: PD-1 reversal)
C[C@H]1CN([C@@H](C)CO)C(=O)c2cccc(NC(=O)NC3CCCCC3)c2O[C@H]1CN(C)Cc1ccc(-c2ccccc2)cc1	none (no result: STK33 inh)
C[C@H]1CN([C@@H](C)CO)C(=O)c2cccc(NC(=O)C3CCOCC3)c2O[C@@H]1CN(C)Cc1ccc(C(=O)Nc2ccccc2N)cc1	none (no result: STK33 inh)
C[C@@H]1CN([C@@H](C)CO)C(=O)c2cc(NS(=O)(=O)c3ccccc3)ccc2O[C@H]1CN(C)Cc1ccc(Oc2ccccc2)cc1	NOMO-1 viab inconclusive
Cc1ccc(NC(=O)CSc2nc(C)cc(C(F)(F)F)n2)cc1	none
O=C1C(c2c(O)[nH]c3ccccc23)=Nc2ccccc21	STK33 inh 25
C[C@H](CO)N1C[C@H](C)[C@H](CN(C)Cc2ccc(C(=O)Nc3ccccc3N)cc2)Oc2ccc(NC(=O)C3CC3)cc2CC1=O	NOMO-1 viab 127 (no result: STK33 inh)
Cc1coc(C)c1C(=O)CC1(O)C(=O)N(Cc2ccccc2)c2ccccc21 (stereo unspecified)	none
Cc1ccc(CN2C(=O)N(c3ccccc3)C(=O)C2CC(=O)Nc2ccccc2)cc1 (stereo unspecified)	none
COc1ccc(CCNC(=S)Nc2ccncc2)cc1OC	NOMO-1 viab 113
C[C@@H]1CN([C@@H](C)CO)C(=O)c2cccc(NC(=O)NC3CCCCC3)c2O[C@@H]1CN(C)S(=O)(=O)c1ccc(Cl)cc1	none (no result: STK33 inh, PD-1 reversal)
C[C@@H]1CN([C@H](C)CO)C(=O)c2cccc(NC(=O)Nc3ccc4c(c3)OCO4)c2O[C@H]1CN(C)C(=O)Nc1ccc2c(c1)OCO2	none (no result: STK33 inh)
C[C@H]1CN([C@@H](C)CO)C(=O)c2cc(NC(=O)Nc3ccccc3)ccc2O[C@H]1CN(C)Cc1ccc2c(c1)OCO2	NOMO-1 viab 92
C=C1C(=O)O[C@@H]2C3C(=C(C)[C@@H](O)[C@@H](OC(=O)/C(=C/C)COC(C)=O)[C@@H]12)C(=O)[C@H]1O[C@@]31C (stereo partly specified)	NOMO-1 viab 119
COc1ccc(S(=O)(=O)Nc2ccc3c(c2)C(=O)N([C@H](C)CO)C[C@@H](C)[C@H](CN(C)Cc2ccc(Oc4ccccc4)cc2)O3)cc1	NOMO-1 viab 105
Cc1ccccc1N(CC(=O)O)S(=O)(=O)c1ccc(Cl)cc1	none (no result: PD-1 reversal)
CC(=O)C1C(=O)C2C3c4c[nH]c5cccc(c45)CC3C(C)(C)N2C1=O (stereo unspecified)	none (no result: PD-1 reversal)
CC(C)c1ccc2c(c1)CCC1[C@](C)(C(=O)O)CCC[C@]21C (stereo partly specified)	none
C[C@@H]1CN([C@H](C)CO)C(=O)Cc2cc(NS(=O)(=O)c3ccc(Cl)cc3)ccc2O[C@H]1CN(C)Cc1ccc(Oc2ccccc2)cc1	NOMO-1 viab 112 (no result: STK33 inh)
CC1=C(C)CC(C(=O)Nc2cccc3ccccc23)C(C(=O)O)C1 (stereo unspecified)	none (no result: NOMO-1 viab, PD-1 reversal)
Cc1cc(C(=O)CSc2nnc3sc4ccccc4n23)c(C)n1Cc1ccccc1	none
CC1(C)NCCC12C(=O)N(Cc1ccccc1)c1ccccc12 (stereo unspecified)	NOMO-1 viab 120 (no result: STK33 inh)
O=[N+]([O-])c1cccc(NC(=S)NCCn2cc(Cl)cn2)c1	none (no result: NOMO-1 viab, PD-1 reversal)
C=C(C(=O)O[C@H]1C/C=C(/C)C[C@H](O)[C@H]2[C@H](C)C(=O)O[C@@H]2/C=C\1C)[C@@H]1CCC(=C)[C@@H]2C[C@H](O[C@@H]3O[C@H](CO)[C@@H](O)[C@H](O)[C@H]3O)C(=C)[C@@H]2C1	NOMO-1 viab 118
CC(C)c1c(O)ccc2c1CCC1C(C)(C)CCC[C@]21C (stereo partly specified)	NOMO-1 viab 109 (no result: PD-1 reversal)
Cc1ccc2ccc(C(Nc3ccccn3)c3cccc([N+](=O)[O-])c3)c(O)c2n1 (stereo unspecified)	NOMO-1 viab 112
CC1(C)CC(NC(=O)CC(c2ccc(F)cc2)c2ccco2)CCO1 (stereo unspecified)	none
C[C@H](CO)N1C[C@H](C)[C@H](CN(C)Cc2ccc(Cl)c(Cl)c2)Oc2ccc(NS(C)(=O)=O)cc2C1=O	none
CCOc1cc(C)c(Cl)cc1S(=O)(=O)n1cnc2ccccc21	none
COC(=O)c1scc(C#N)c1N=CN(C)C	none
O=C(O)c1cc(=O)c2c(O)cccc2o1	none (no result: STK33 inh)
COc1ccc(C(Nc2cccc(C)n2)c2ccc3ccc(C)nc3c2O)c(OC)c1OC (stereo unspecified)	NOMO-1 viab 96
C[C@@H]1CN([C@H](C)CO)C(=O)Cc2cc(NS(=O)(=O)c3ccc(F)cc3)ccc2O[C@H]1CN(C)CC1CC1	none
CN(C)CCNc1nc(-c2noc(NCCN(C)C)n2)no1	none (no result: STK33 inh)
